High-throughput results deposited in PubChem BioAssay by several laboratories.
The list is not random: actives were taken first. Their share in the collection is about 5.6%.
M18AAP inhibitor: blocks P. falciparum M18 aspartyl aminopeptidase; recombinant PfM18AAP, H-Glu-NHMec fluorogenic cleavage; inhibition, % at 7.35 µM; actives 1.2% (n = 290,000); AID 1822;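 active = inhibition above the campaign mean inhibition over all tested compounds plus 3 SD, cut at about 28% in these data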;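 note: 0% = plate median of test compound wells and 100% = 2 mM ZnCl2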
H9c2 protect: myocardial damage modulation in H9c2 cells | protection from H2O2 cell death, % at 20 µM | H9c2 cardiomyocytes, H2O2 injury protection, ATPLite, 2 h | actives 0.63% (n = 360,000) | AID 588492;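 active = compounds giving at least 50% protection of heart cells from peroxide-induced death in the single-dose screen, raw or plate-pattern-corrected value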;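 note: 0% = DMSO wells with peroxide and 100% = DMSO wells without peroxide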
PHOSPHO1 inh: blocks human PHOSPHO1 phosphatase activity. Q8TCT1. recombinant PHOSPHO1, absorbance phosphatase assay. inhibition, % at 13.3 µM. actives 1.1% (n = 290,000); in the data active = inhibition above about 60%
Target sequence (Q8TCT1 whole entry, looked up): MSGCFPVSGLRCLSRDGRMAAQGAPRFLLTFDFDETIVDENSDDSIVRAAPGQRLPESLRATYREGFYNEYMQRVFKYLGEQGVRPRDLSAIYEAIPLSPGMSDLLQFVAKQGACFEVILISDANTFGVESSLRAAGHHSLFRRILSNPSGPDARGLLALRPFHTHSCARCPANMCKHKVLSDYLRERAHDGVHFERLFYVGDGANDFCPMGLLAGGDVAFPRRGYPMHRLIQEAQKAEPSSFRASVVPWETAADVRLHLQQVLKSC
ALR H2O2 inh: human ALR oxidase inhibition via reduced H2O2 | purified ALR, DTT oxidation, H2O2 HRP-luminol luminescence | inhibition, % (test concentration not listed) | actives 3.8% (n = 290,000);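 active = mean replicate inhibition above about 79%, with every replicate also reaching it, limit read from the data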
Target sequence (P55789 whole entry, looked up): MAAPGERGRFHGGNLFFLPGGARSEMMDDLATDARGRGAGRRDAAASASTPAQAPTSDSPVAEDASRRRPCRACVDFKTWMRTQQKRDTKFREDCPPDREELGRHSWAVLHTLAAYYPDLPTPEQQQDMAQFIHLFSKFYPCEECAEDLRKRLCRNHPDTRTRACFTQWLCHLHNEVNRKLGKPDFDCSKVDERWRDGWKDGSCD
PfGluPho inh: PfG6PD (Plasmodium falciparum) enzyme inhibition. PfGluPho enzyme, NADPH resazurin-diaphorase fluorescence. inhibition, % at 20 µM. actives 0.78% (n = 350,000);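 active = inhibition reaching at least a set limit at 20 µM in the primary screen, cut at about 59% in these data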;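 note: 0% = DMSO wells with substrate and 100% = DMSO wells lacking glucose-6-phosphate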
* marks the source's active call; other numbers are inactive results; nt = no result given.

SMILES	M18AAP inhibitor	H9c2 protect	PHOSPHO1 inh	ALR H2O2 inh	PfGluPho inh
CCC(=O)N1CCN(c2ccccc2NC(=O)COc2cc(C)ccc2C(C)C)CC1	-1.9	54.9*	-3.4	-2.2	12.4
CCCCC(CC)CN1CN(CC(CC)CCCC)CC(C)(N)C1 (configuration not stated)	nt	-44.9	nt	nt	4.2
O=C(COc1ccccc1)NCC(=O)N1CCCCCC1	nt	0.2	nt	-1.9	3.9
COc1ccc(CSc2nc(C)cc(C)c2S(C)(=O)=O)cc1	28.7*	-9.9	36.7	4.9	18.1
Oc1ccc(/C=C/c2cnccn2)cc1	0.2	-5.6	12.2	82.6*	4.3
CCOC(=O)CC(=O)CSc1nc2c(cc1C#N)CCCCCC2	nt	-4.5	75.8*	-12.6	-26.6
Cc1cc(-c2nnc(-c3cccc(C(F)(F)F)c3)o2)no1	-4.1	-1.4	35.7	0.8	3.9
COc1ccc(OC)c(Nc2nc(-c3sc(NC(=O)C(C)(C)C)nc3C)cs2)c1	-0.2	27.0	57.3	-19.4	22.2
COc1cc(C=C2CCCC(=Cc3ccc(OCC4CO4)c(OC)c3)C2=O)ccc1OCC1CO1 (configuration not stated)	nt	81.1*	nt	nt	5.1
CN(C)C(=O)CCc1ccc2c3c([nH]c2c1)[C@]1(C)[C@@H](C(=O)N2CCCCC2)C[C@H](CC(=O)NCC24CC5CC(CC(C5)C2)C4)C(=O)N1CC3	nt	-17.2	nt	nt	20.7
O=C(NCC(c1ccco1)N1CCc2ccccc21)c1ccccc1 (configuration not stated)	nt	3.5	nt	95.5*	18.2
COc1ccccc1C(=O)Nc1cc(Cl)ccc1O	4.7	-4.0	19.2	-4.5	34.9
Cc1ccc(OCC(=O)NC(=S)Nc2ccc(Br)c(C)n2)cc1	4.5	-0.9	84.1*	-5.7	0.3
CCCc1c(C)nc2ccc(OC)cc2c1SCCC(=O)O	1.9	1.4	-4.0	0.8	-1.6
Cc1cc(C)nc(SCc2csc(-c3ccccc3)n2)n1	0.7	-12.1	12.2	98.8*	13.1
O=C(CS(=O)(=O)c1ccccc1)N1CCN(c2ccccc2)CC1	nt	-2.2	nt	nt	0.5
CC(C)Cc1nc2oc3c(NCC4CCCO4)ncnc3c2c2c1CCC2 (configuration not stated)	6.6	73.2*	-10.8	27.1	24.1
Cc1nnc2sc(-c3cccc(NC(=O)c4ccc(-c5cccc(Cl)c5)o4)c3)nn12	-3.5	nt	nt	nt	nt
N#Cc1c(Sc2ncc(C(F)(F)F)cc2Cl)nsc1C/C=N\OCc1c(F)cccc1Cl	-1.3	-9.0	78.7*	-2.9	19.2
COC(=O)c1cc(C(=O)OCC(=O)N2c3ccccc3NC(=O)C2(C)C)cc([N+](=O)[O-])c1	-7.2	57.5*	-23.5	-5.5	-1.3
CCCCNC(=O)c1nc(C2CCN(S(=O)(=O)c3ccc(F)c(F)c3)CC2)oc1-c1ccccc1	nt	7.5	nt	nt	nt
CC1C(=O)N2CCCc3cc(S(=O)(=O)N4CCN(c5ccc(F)cc5)CC4)cc1c32 (configuration not stated)	-5.7	-1.9	39.9	-0.6	-8.4
Cc1c(/C=N/NC(=O)c2ccccc2O)c2ccccn2c1C(=O)c1ccc(F)cc1	0.0	-23.4	-5.1	nt	19.1
CCN1CCN(C2=C(NS(=O)(=O)c3ccc(Br)cc3)C(=O)c3ccccc3C2=O)CC1	20.1	-14.0	29.0	-6.2	35.7
COc1ccc(NC(=O)c2cc(C3CCCCN3C(=O)c3ccc(Cl)cc3)on2)c(C)c1 (configuration not stated)	nt	-0.1	nt	nt	nt
SMILES	M18AAP inhibitor	H9c2 protect	PHOSPHO1 inh	ALR H2O2 inh	PfGluPho inh
O=C1NC(=NCc2ccccc2)S/C1=C/c1ccc(O)cc1	7.3	1.9	7.4	93.8*	-10.0
CCCCC(NC(=O)Cc1c(C)c2cc3c(C)c(C)oc3c(C)c2oc1=O)C(=O)O (configuration not stated)	1.8	0.7	15.3	96.8*	-25.5
CCOC(=O)c1cc(C#N)c(SCC(=O)OC)[nH]c1=O	3.5	-13.5	-0.5	99.3*	3.5
COc1cc(/C=N/Nc2ccccn2)cc(OC)c1O	16.5	-1.2	-28.8	99.1*	18.7
O=C(NCCc1ccc(Cl)cc1)c1cc2ccccn2n1	-14.3	2.4	32.2	-3.1	6.8
COc1ccc(OCc2nnc(SCC(=O)Nc3ccccc3Cl)o2)cc1	3.2	-1.9	30.4	-4.0	12.6
CC(=NNC(=S)N1CC2CCC(CC2)C1)c1ccncn1	nt	17.2	nt	nt	25.3
CCN(CC)S(=O)(=O)c1cccc(C(=O)N/N=C/c2ccc(N3CCOCC3)cc2)c1	-1.3	7.7	27.1	-12.1	-6.0
Cc1cc(C)cc(N(CC(=O)Nc2ccccc2)C2=NC3CS(=O)(=O)CC3S2)c1 (configuration not stated)	6.2	8.4	36.2	98.4*	-4.3
CCCSc1nnc(-c2c[nH]c3ccccc23)n1CC	3.1	-5.5	-3.3	-8.9	-4.2
CCc1cc(C(=O)c2ccc(OC)cc2)c(N)s1	3.8	1.5	1.5	98.9*	16.2
Cc1nc(N[C@@H](Cc2c[nH]c3ccccc23)C(=O)O)c2oc3ccccc3c2n1	7.7	nt	-12.4	-18.1	12.4
Brc1ccccc1-c1nnc2sc(-c3ccc4c(c3)OCCO4)nn12	-0.9	20.2	0.2	-1.5	0.2
CC(=O)NCCn1c(SCc2ccccc2F)nc2ccccc2c1=O	-3.8	3.3	15.9	-5.3	2.6
CC(=O)c1cccc(OCc2cc(C(=O)N3CCSCC3)no2)c1	2.5	7.1	27.4	-1.3	5.5
CC(=C\c1ccccc1)/C=C1/SC(=S)N(CCCC(=O)O)C1=O	-5.8	1.6	39.4	13.5	-25.0
O=C(Nc1cccc(Cl)c1)Nc1ccccc1-n1ccnc1	4.7	-1.4	13.5	-5.1	-5.3
O=[N+]([O-])c1ccc(/C=C2\CCC(C3=CCCC3)=C2N2CCOCC2)cc1	10.6	-8.9	-4.5	97.5*	38.8
COC(=O)c1cc(S(=O)(=O)NCC2CCN(CCc3cccs3)CC2)c[nH]1	1.5	9.4	14.6	-2.7	-12.1
O=C(CCNS(=O)(=O)c1ccccc1)N1CCN(c2ccccc2)CC1	1.9	3.1	37.7	95.6*	-5.9
C[C@H](NC(=O)c1nc[nH]c1C(=O)NCC(=O)OCc1ccccc1)c1ccccc1	-20.4	83.8*	-7.3	53.0	-2.2
O=C(N/N=C/c1cccc(Cl)c1)C1CCCC1	-15.9	-3.8	-1.4	-4.6	6.3
Cc1ccc(NS(=O)(=O)c2ccc(C(=O)NCc3ccc(S(N)(=O)=O)cc3)cc2)cc1	nt	-13.2	nt	-8.8	21.7
COc1cc(OC)c2c(=O)cc(-c3ccccc3)oc2c1	4.9	-8.6	47.7	-27.8	7.5
CC(Sc1nncn1C)C(=O)Nc1ccc(N2CCCCC2)cc1 (configuration not stated)	nt	22.9	nt	92.2*	13.8
COc1ccc(Cc2c(C(C)(C)C)nc3ccc(Cl)cn23)c(C)c1	nt	-7.0	nt	nt	nt
C=CCn1c(-c2csc3ccccc23)n[nH]c1=S	7.6	5.9	102.0*	67.2	19.5
C/C(=N\Nc1c(Cl)c(Cl)nc(C(=O)O)c1Cl)c1ccc(O)cc1	31.4*	1.4	20.0	nt	-14.6
CN(C(=O)c1cccc(NC(=O)Cc2ccc([N+](=O)[O-])cc2)c1)C1CC1	nt	-1.6	nt	0.3	1.2
